The values that follow come from PubChem BioAssay AID504339 (National Center for Advancing Translational Sciences (NCATS), 2011).

The whole screen tested about 390,000 compounds, of which about 17,000 (4.4%) were called active. Roughly 8% stayed inconclusive and do not appear here. Only a selection was taken, and actives are over-represented in it overall. Values without a mark were called inactive. The call rests on the fitted dose curve; in most records, active means well fitted inhibition curve with a large enough effect; inconclusive means small, poorly fitted or top-dose-only effect; inactive means no such curve, though single readings can be large or run the other way.
On the % scale 0 is the no-effect control and ±100 the full control effect; potency means the concentration at half of the fitted maximal effect.

The target of the assay is Lysine-specific demethylase 4A (Homo sapiens) (UniProt O75164). In words: qHTS Assay for Inhibitors of JMJD2A-Tudor Domain. Further: nearly all actives have a fitted effect of over 50% in size. Particulars: AlphaScreen JMJD2A-Tudor / H3K4me3 peptide binding; series mostly up to 114 µM; activity change, negative = inhibition: at the top concentration.
Lysine-specific demethylase 4A (Homo sapiens), sequence (O75164 whole entry, looked up, the tested form may be a part): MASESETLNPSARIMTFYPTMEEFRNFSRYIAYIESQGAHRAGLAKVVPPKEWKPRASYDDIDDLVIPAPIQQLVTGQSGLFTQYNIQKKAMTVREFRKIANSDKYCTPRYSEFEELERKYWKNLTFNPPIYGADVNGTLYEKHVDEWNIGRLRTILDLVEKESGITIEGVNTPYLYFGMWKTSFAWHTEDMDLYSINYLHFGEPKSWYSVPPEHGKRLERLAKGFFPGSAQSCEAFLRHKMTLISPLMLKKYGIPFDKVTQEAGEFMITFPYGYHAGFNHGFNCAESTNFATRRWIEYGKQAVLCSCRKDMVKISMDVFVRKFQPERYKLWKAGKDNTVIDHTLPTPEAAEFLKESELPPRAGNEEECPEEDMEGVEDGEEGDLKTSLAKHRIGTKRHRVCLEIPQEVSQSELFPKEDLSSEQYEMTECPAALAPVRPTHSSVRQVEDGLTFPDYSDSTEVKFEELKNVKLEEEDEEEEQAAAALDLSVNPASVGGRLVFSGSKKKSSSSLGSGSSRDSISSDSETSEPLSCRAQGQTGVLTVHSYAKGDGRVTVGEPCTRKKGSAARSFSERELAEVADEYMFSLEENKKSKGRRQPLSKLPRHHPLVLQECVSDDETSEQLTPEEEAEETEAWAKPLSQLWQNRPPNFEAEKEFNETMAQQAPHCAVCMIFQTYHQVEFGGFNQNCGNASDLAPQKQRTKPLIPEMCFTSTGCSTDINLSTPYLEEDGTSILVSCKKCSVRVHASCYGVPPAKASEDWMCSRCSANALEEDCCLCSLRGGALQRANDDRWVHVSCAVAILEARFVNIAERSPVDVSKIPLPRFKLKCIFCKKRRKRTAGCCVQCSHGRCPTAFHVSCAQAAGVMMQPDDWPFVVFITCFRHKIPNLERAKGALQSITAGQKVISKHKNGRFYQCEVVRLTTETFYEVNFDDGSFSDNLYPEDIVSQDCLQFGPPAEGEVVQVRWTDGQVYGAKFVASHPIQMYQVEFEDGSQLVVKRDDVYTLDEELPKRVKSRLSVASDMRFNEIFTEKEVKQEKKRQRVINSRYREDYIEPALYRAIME
On to `O=C1CC(c2ccccc2)=NN1c1ccc([N+](=O)[O-])cc1`, for which the Potency was 39.8 µM (active).

On to `COc1ccc(CNC(=O)c2cc3c(s2)-c2ccccc2OC3)cc1`, for which the “activity change, negative = inhibition” value is -8.73%.

On to `COc1cccc(C(=O)NC2(C(F)(F)F)C(=O)Nc3c2c(=O)[nH]c(=O)n3-c2ccc(C)cc2)c1` (configuration not stated), for which the “activity change, negative = inhibition” value is -7.22%.

For `Cc1cnc(NC(=O)c2ccccn2)s1`, the Potency was 56.2 µM (active).

Take `O=C(CCSCc1cccc(F)c1)NCc1ccccc1`: the “activity change, negative = inhibition” value is -0.612%.

As to `CC1CCCCN1S(=O)(=O)c1ccc(F)c(C(=O)Nc2ccccc2C(F)(F)F)c1` (configuration not stated), the “activity change, negative = inhibition” value was 4.28%.

Regarding `CCN(CC)CCOc1ccc2c(c1)C(=NNC(=O)c1ccccn1)c1cc(OCCN(CC)CC)ccc1-2`, the Potency is 25.1 µM (active).

With `COC(=O)c1ccc(COc2ccc(/C=N/NC(=O)C(=O)Nc3ccc(OC)cc3)cc2OC)o1`, the “activity change, negative = inhibition” value was 10%.

Consider `COc1ccc(N2CCN(C(=O)CNC(=O)c3ccc(Br)o3)CC2)cc1`, for which the “activity change, negative = inhibition” value is -12.5%.

With `COc1ccc(-c2cc(-c3ccccc3)nc3c2COc2ccc(Cl)cc2-3)cc1`, the “activity change, negative = inhibition” value is 7.09%.

On to `O=C(CN1CCN(C/C=C/c2ccccc2)CC1)Nc1ccc(F)cc1F`, for which the “activity change, negative = inhibition” value is -23.1%.

On to `CCOc1ccc(NC(=O)c2c(NCc3cccc(OC)c3OC)sc3c2CCC3)cc1`, for which the “activity change, negative = inhibition” value was -25.3%.

`CCn1c(CSCc2c(Cl)cccc2Cl)n[nH]c1=S`: the “activity change, negative = inhibition” value is -16.5% [at 11.4 µM].

With `COc1ccc2c(c1OC)C(=O)N(c1ncn[nH]1)C2`, the Potency was 39.8 µM (active).

As to `NNc1nc2c(Cl)cccc2s1`, the Potency was 63.1 µM (active).

Regarding `CCOC(=O)c1c(NC(=O)CSc2nnc(CN3CCOCC3)n2C)sc2c1CCCC2`, the “activity change, negative = inhibition” value is -10.3%.

In the case of `CC1CCC(N2CC(=O)N(CCC3=CCCCC3)C(c3ccc(F)cc3)C2=O)CC1` (configuration not stated), the “activity change, negative = inhibition” value is 7.65%.

For the compound `CCCN(CCC)CCNC(=O)Cn1cnc2sc(C)c(S(=O)(=O)N3CCC(C)CC3)c2c1=O`, the “activity change, negative = inhibition” value is -15.4%.

On to `COc1ccc(C(=O)N2CCC(c3nc4ccccc4o3)CC2)cc1`, for which the “activity change, negative = inhibition” value is -8.61%.

Take `COc1cc(NC(=O)c2nn(-c3ccc(C)cc3)c(=O)c3c2c2ccccc2n3C)cc(OC)c1OC`: the “activity change, negative = inhibition” value is -17%.

For the compound `CCn1c(Cc2cccs2)nnc1SCC(=O)c1ccc(C)cc1`, the “activity change, negative = inhibition” value was -28.2%.

For `COC(=O)c1cc(NC(=O)CCc2c(C)nc3c4c(C)cc(C)nc4nn3c2C)cc(C(=O)OC)c1`, the “activity change, negative = inhibition” value is -13.2%.

As for `Cc1ccc2nc(N3CCN(c4cccc(Cl)c4)CC3)c3nnnn3c2c1`, the “activity change, negative = inhibition” value is 15.9%.

`Cc1ccccc1CCNC(=O)C1CCN(c2nc3ccccc3nc2C(F)(F)F)CC1`: the “activity change, negative = inhibition” value was -6.17%.

In the case of `Cc1cc(C)c(NC(=O)CN2C(=O)c3cccnc3Oc3ccc(Cl)cc32)c(C)c1`, the “activity change, negative = inhibition” value is -7.26%.

For the compound `COc1ccc(OC)c(CNC(=O)c2c3c(nc4ccccc24)C(=O)N(C2CCCCC2)C3)c1`, the “activity change, negative = inhibition” value is -18%.

Turning to `Cc1ccc(N2CC(NC(=O)Cc3cccs3)CC2=O)cc1` (configuration not stated), the “activity change, negative = inhibition” value is -0.325%.

With `Brc1ccc(OCCn2ccnc2)cc1`, the “activity change, negative = inhibition” value was -22.5%.

As for `O=C1/C(=C/c2ccc(F)cc2)SC(=S)N1NS(=O)(=O)c1ccccc1`, the “activity change, negative = inhibition” value was -31.5%.

On to `CCc1ccccc1OCCSc1nc(-c2cccs2)nc2cc(=O)[nH]n12`, for which the “activity change, negative = inhibition” value is -14.3%.

For the compound `CC(C)Cn1c(C2CC(=O)N(c3ccccc3Cl)C2)nc2ccccc21` (configuration not stated), the “activity change, negative = inhibition” value was -2.01%.

For `COC(=O)c1cc(NC(=O)c2sc3ccccc3c2Cl)cc(C(=O)OC)c1`, the “activity change, negative = inhibition” value was -8.5%.

Consider `CCN(CCCNC(=O)c1cc(Nc2ccc(OC)cc2)nc2ccccc12)c1cccc(C)c1`, for which the “activity change, negative = inhibition” value was -27%.

In the case of `Cc1c(C)n2c(SCC(=O)NC3CCCC3)nnc2[nH]c1=O`, the Potency is 14.1 µM (active).

For `CCNCCC(=O)N1c2ccccc2Sc2ccc(NC(=O)OCC)cc21`, the “activity change, negative = inhibition” value is -7.81%.

As for `CCc1nc(-c2cc(S(=O)(=O)N3CCN(c4ccc(OC)cc4)CC3)ccc2OC)no1`, the Potency was 79.4 µM (active).

Turning to `NC(=O)C1(Nc2ccc([N+](=O)[O-])cc2)CCCC1`, the “activity change, negative = inhibition” value is -8.28%.

In the case of `N#Cc1c(-c2ccccc2)c(-c2ccccc2)n[nH]c1=O`, the “activity change, negative = inhibition” value was -7.47%.

Take `COc1ccc(N2CCN(c3cc(C)nc4nncn34)CC2)cc1`: the “activity change, negative = inhibition” value is -23.3%.

Take `Cn1c(CC(=O)Nc2ccccc2)nnc1SCC(=O)c1ccccc1`: the “activity change, negative = inhibition” value was -9.68%.

Take `CCOC(=O)N1CCc2c(sc3c2C(=O)NC(c2ccccc2F)N3)C1` (configuration not stated): the “activity change, negative = inhibition” value is -10.7%.

As to `CN(C)c1ccc(C(CNS(=O)(=O)c2cc(F)ccc2F)N2CCOCC2)cc1` (configuration not stated), the “activity change, negative = inhibition” value is -27.5%.

Consider `COc1ccccc1CNC(=O)NCc1noc2ccc(C)cc12`, for which the “activity change, negative = inhibition” value was 7.33%.

For the compound `CC(=O)N1c2ccccc2N(Cc2ccc([N+](=O)[O-])cc2)C(=O)C1(C)C`, the “activity change, negative = inhibition” value is -30.2%.

In the case of `O=C(N/N=C/c1ccccn1)c1cccnc1`, the Potency was 79.4 µM (active).

Regarding `Cc1ccc2c(c1)-c1c(cnn1CC(=O)Nc1ccccc1C#N)CO2`, the “activity change, negative = inhibition” value is -9.82%.

Consider `O=C(NCc1ccccc1)c1cccc(NC(=O)N2CCSc3ncccc32)c1`, for which the “activity change, negative = inhibition” value is 5.17%.

For the compound `CC(NC(=O)c1ccco1)C(=O)Nc1nc(-c2ccccn2)cs1` (configuration not stated), the Potency was 44.7 µM (active).

On to `COc1ccc2cc(CNc3ccc(OC)c(OC)c3)c(=O)n(CC(=O)Nc3ccccc3F)c2c1`, for which the “activity change, negative = inhibition” value was -20.7%.

For the compound `COc1cc(CN2CCC(C(N)=O)CC2)ccc1OCc1ccccc1`, the Potency was 50.1 µM (active).

For `O=C(C1COc2ccccc2O1)N(Cc1cccnc1)c1nc2c(F)cc(F)cc2s1` (configuration not stated), the “activity change, negative = inhibition” value was -9.74%.

Take `COc1ccc(-c2nnc(-c3ccc4ccccc4c3)o2)cc1`: the “activity change, negative = inhibition” value is 0%.
